# Screening results (PubChem BioAssay)
# Rango dissoc inh: qHTS Assay for Inhibitors of RanGTP induced Rango (Ran-regulated importin-beta cargo) - Importin beta complex dissociation. Potency, µM (doses to about 46.1 µM). 340,000 tested, 0.071% active. Biochemical FRET Rango-importin beta, RanGTP-induced dissociation. AID 540253, 2011; further: nearly all actives have a fitted effect of over 45% in size
#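 Rango/importin beta premix (0.1/0.25 uM final), PBS + 1 mM DTT + 0.02% Tween-20 + 0.1% BSA; cpd 5 min RT; FRET pre-read; + RanGTP-RCC1 (0.6 uM Ran, 2 mM GTP, 0.2 uM RCC1); 45 min RT; FRET post-read, ex 430, em 486/530 nm.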
# D3 antag: qHTS of D3 Dopamine Receptor Antagonist: qHTS. D(3) dopamine receptor (Homo sapiens), P35462. D3R cells, DiscoveRx beta-arrestin luminescence, antagonist mode; stronger effect = lower value. max response, negative = inhibition, %. 360,000 tested, 2.5% active; in the data active means max response below about -50%; inconclusive means no clear call, values can overlap the other calls
#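 Cells expressing the human receptor were seeded at 1500 cells/well, incubated overnight at 37 degrees C in 5% CO2, then exposed to library compounds with dopamine controls for 90 minutes at 37 degrees C before luminescent detection.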
# Rango complex inh: qHTS Assay for Inhibitors of Rango (Ran-regulated importin-beta cargo) - Importin beta complex formation. Importin subunit beta-1 (Homo sapiens), Q14974. Rango CFP/YFP FRET sensor + importin beta, 45 min. Potency, µM (top dose mostly 92.2 µM). 340,000 tested, 0.031% active; further: nearly all actives have a fitted effect of over 15% in size
# Target sequence (Q14974 whole entry, looked up): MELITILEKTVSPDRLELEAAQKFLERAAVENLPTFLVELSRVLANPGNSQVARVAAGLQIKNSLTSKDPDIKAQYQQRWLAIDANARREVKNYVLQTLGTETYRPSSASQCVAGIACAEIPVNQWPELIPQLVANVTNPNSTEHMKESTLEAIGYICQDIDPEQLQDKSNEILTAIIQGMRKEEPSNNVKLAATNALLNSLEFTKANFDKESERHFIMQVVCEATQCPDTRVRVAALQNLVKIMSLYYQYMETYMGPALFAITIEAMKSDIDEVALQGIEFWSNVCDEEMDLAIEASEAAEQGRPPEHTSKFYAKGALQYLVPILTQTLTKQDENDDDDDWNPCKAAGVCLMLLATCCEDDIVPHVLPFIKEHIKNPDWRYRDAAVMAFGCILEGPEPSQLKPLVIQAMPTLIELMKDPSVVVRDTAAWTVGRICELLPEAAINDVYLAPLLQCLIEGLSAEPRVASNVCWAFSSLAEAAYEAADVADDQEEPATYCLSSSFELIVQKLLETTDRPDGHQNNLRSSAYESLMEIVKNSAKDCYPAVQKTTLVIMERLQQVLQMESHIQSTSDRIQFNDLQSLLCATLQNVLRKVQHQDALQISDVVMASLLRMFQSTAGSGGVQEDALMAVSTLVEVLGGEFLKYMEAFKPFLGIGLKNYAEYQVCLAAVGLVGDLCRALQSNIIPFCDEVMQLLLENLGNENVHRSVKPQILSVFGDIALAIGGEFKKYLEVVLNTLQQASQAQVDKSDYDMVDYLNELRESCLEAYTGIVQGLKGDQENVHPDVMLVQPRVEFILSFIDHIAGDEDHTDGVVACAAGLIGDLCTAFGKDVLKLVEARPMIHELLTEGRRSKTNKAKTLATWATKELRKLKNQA
#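 FRET biosensor Rango (snurportin 1 IBB between N-terminal EYFP and C-terminal Cerulean), 50 nM in PBS/1 mM DTT/0.02% Tween-20/0.1% BSA, preincubated 5 min RT with compound; 0.125 microM importin beta added, 45 min RT, CFP/YFP FRET ratio read.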
# D3 ag: qHTS of D3 Dopamine Receptor Agonist: qHTS | D3R DiscoveRx beta-arrestin cells, luminescence, 90 min | max activation, % | D(3) dopamine receptor (Homo sapiens), P35462 | 410,000 tested, 0.58% active; in the data active means max activation above about 30%
#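 Agonist-mode cell screen: cells plated at 1500/well and incubated overnight at 37 °C, then exposed to library compounds for 90 min at 37 °C. Detection reagent was added for 30–60 min at room temperature, and luminescence was read.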
# PTAP TSG101 blk: qHTS Assay for Iinhibitors of HIV-1 Budding by Blocking the Interaction of PTAP/TSG101; Tumor susceptibility gene 101 protein (Homo sapiens), Q99816; Fluorescence polarization, FITC-PTAP peptide / Tsg101 binding; Potency, µM (titrated, usually from 115 µM), most hits filed as inhibitors; 340,000 tested, under 10 active; AID 493005, 2010; active means well fitted inhibition curve with a large enough effect in the main read-out, with a control signal flat, not every such curve was filed as active; inconclusive means small, poorly fitted or top-dose-only effect, or effect the other way, or a change in a side signal; inactive means no such curve, though single readings can be large or run the other way
#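 Steps: Tsg101 binding domain dispensed (10 uM final), compounds pinned in DMSO, FITC-labeled PTAP-motif peptide added (50 nM final); after 20 min binding at room temperature, polarization measured.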
# MmCpn inh: Inhibitors of TCP-1 ring complex (TRiC) of Methanococcus maripaludis (MmCpn): qHTS | Chaperonin Mm-Cpn (Methanococcus maripaludis) | purified Mm-Cpn ATPase, ADP Transcreener TR-FRET | Potency, µM (top dose mostly 76.9 µM), actives largely listed as inhibitors | 330,000 tested, 0.031% active | AID 504842, 2011; active means well fitted inhibition curve with a large enough effect; inconclusive means small, poorly fitted or top-dose-only effect; further: nearly all actives have a fitted effect of over 80% in size
#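 Quantitative HTS used 25 nM Mm-CPN and 10 uM ATP in magnesium/KCl Tris buffer, pH 7.4, with 1 mM DTT. Hydrolysis ran 30 min at 37°C; ADP was read by HTRF.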
# Hits are given with their value; . = inactive; ? = inconclusive; / = no result shown. Only some compounds are listed: those with a hit (about 2.9% of all), similar ones and a draw of the others. Unless noted, the call rests on the fitted dose curve.
SMILES,Rango dissoc inh,D3 antag,Rango complex inh,D3 ag,PTAP TSG101 blk,MmCpn inh
O=C(Nc1cccc(Cl)c1)Nc1ccccc1OCc1cc(=O)n2ccccc2n1,/,/,/,.,/,/
OC(COc1ccc2c(c1)CCC2)CN1CCN(c2ccccc2F)CC1 (stereo unspecified),.,?,.,32,.,.
COc1ccc(CN2C(=O)C(O)(CC(=O)c3ccc4c(c3)OCO4)c3ccccc32)cc1OC (stereo unspecified),.,.,.,36,.,.
CN1/C(=C\P(=O)(N(C)C)N(C)C)C(C)(C)c2ccccc21,.,.,.,31,.,.
COc1ccc(N(CC(O)CN2CCCCC2)S(=O)(=O)c2ccc(C)cc2)cc1 (stereo unspecified),?,-80,.,.,.,?
CCc1nn(C(CC)C(=O)NCCCN2CC(C)CC(C)C2)c(=O)c2cc3oc(C)cc3n12 (stereo unspecified),.,-57,.,.,.,.
COCCCNCCCOc1ccc(Cl)cc1C(C)(C)C,.,?,.,.,.,.
O=C(CCn1c(=O)c2cccn2c2cccnc21)NCCCN1CCN(c2ccc(F)cc2)CC1,/,-67.4,/,.,/,/
COc1ccc(-c2nnn3c2nc(NCc2ccc(C)cc2)c2ccccc23)cc1,/,/,/,.,/,/
COC(=O)c1c(-c2ccc(OC)cc2)sc2cc3c(cc12)OCO3,.,.,.,.,.,50.1µM
Cc1ccc(S(=O)(=O)c2ncccc2[N+](=O)[O-])cc1,.,-90,.,.,.,.
O=C(c1ccc([N+](=O)[O-])cc1)N(Cc1ccccc1)c1ccccn1,.,-54.7,.,.,.,.
N#CCC1c2ccccc2CCN1C(=O)Nc1cccc(C(F)(F)F)c1 (stereo unspecified),.,.,.,.,.,.
CCN1CCN(CC(O)COCc2ccccc2)CC1 (stereo unspecified),.,.,.,.,.,.
CC(C)CN(CCNC(=O)c1cc(-c2ccc(Cl)s2)nc2ccccc12)CC(C)C,/,/,/,.,/,/
Cc1ccc(S(=O)(=O)NCCC(=O)N2CCCCCCC2)cc1,.,.,.,.,.,.
COc1ccc(OCC#CCNC(C)(C)C)cc1,.,-69,.,.,.,.
COc1cccc(C(=O)N2CCN(Cc3ccc4c(c3)OCO4)CC2)c1OC,.,-67.4,.,.,.,.
CC(=O)Oc1ccccc1C(=O)C=Cc1cccc([N+](=O)[O-])c1,.,-56,.,.,.,/
CC1CCN(C(=O)COC(=O)CNC(=O)C23CC4CC(CC(C4)C2)C3)CC1,.,.,.,.,.,.
CCOC(=O)C1=C(O)c2ccccc2C(=O)/C1=C\c1ccc(CC)cc1,?,-69.9,?,.,.,.
CC(C)[C@H](CN1CCC[C@H]1CN1C(N)=NC[C@@H]1Cc1ccccc1)N1C[C@@H](Cc2ccccc2)N(CCc2ccc(Cl)c(Cl)c2)C1=N,.,.,.,.,.,.
O=C(CSc1nnc2[nH]c(=O)cc(-c3ccccc3)n12)Nc1ccc(F)cc1F,/,/,/,.,/,/
CCN(CC)CCNC(=O)c1ccc(Cl)c(S(=O)(=O)Nc2ccccc2OC)c1,.,.,.,.,.,.
NCCCC[C@H](NC(=O)[C@@H]1CCCN1C(=O)[C@@H]1CSSC[C@H](N)C(=O)N[C@@H](Cc2ccc(O)cc2)C(=O)N[C@@H](Cc2ccccc2)C(=O)N[C@@H](CCC(N)=O)C(=O)N[C@@H](CC(N)=O)C(=O)N1)C(=O)NCC(N)=O,/,/,/,.,/,/
CCOC(=O)CSc1nc2ccccc2n2cnnc12,.,-51,.,.,.,.
CN(C)CC(O)COc1cc2ccccc2cc1C(=O)N1CCCCC1 (stereo unspecified),.,-59,.,.,.,.
O=C(Nc1ccccc1)OCCN1CCN(Cc2ccccc2)CCC1=O,.,.,.,.,.,.
CCc1cc(C(=O)NNC(=S)Nc2ccccc2C)cs1,.,-97.1,.,.,.,.
O=C(C1CCC(CNS(=O)(=O)c2cccs2)CC1)N1CCN(c2ccc(F)cc2)CC1 (stereo unspecified),.,.,.,45.4,.,.
